Measurements: PubChem BioAssay (Tox21)
Values joined by “and” are separate entries in the source; they are usually repeats but may differ in a detail not shown here. Equal values may be shown once. Records with an inconclusive call do not appear. A structure can be active in one record and inactive in another. Active and inactive are the calls of the source. Unless noted, calls follow the shape of the dose curve; as a rule, active = well fitted curve in the direction sought with a large enough effect in the repeat runs; inconclusive = weak or mixed curves; inactive = no such curve, though single readings can be large; an effect the other way counts as inactive or inconclusive.

Columns and labels:
[1] = qHTS assay for small molecule agonists of the p53 signaling pathway - cell viability (AID 651633; calls by dose curve; also: nearly all actives have a fitted effect of over 30% in size; also: potency is read from the fitted curve at half-maximal effect)
Procedure, shortened: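 p53RE-bla cells, seeded at 4,000 per well and rested 5 h at 37 C/5% CO2, received compounds in DMSO for 16 h at 37 C. CellTiter-Glo was then added, and luminescence was read after 30 min at room temperature to gauge cytotoxicity.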

[2] = qHTS assay for small molecules that induce genotoxicity in human embryonic kidney cells expressing luciferase-tagged ATAD5 - cell viability (AID 651634; calls by dose curve; also: nearly all actives have a fitted effect of over 25% in size; also: potency is read from the fitted curve at half-maximal effect)
Procedure, shortened: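 After 15.5 hr incubation with compound at 37C, 5% CO2, HEK293T ATAD5-luciferase cells received CellTiter-Fluor reagent; fluorescence intensity was quantified following 30 min at 37C.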

[3] = qHTS assay for small molecule disruptors of the mitochondrial membrane potential - cell viability (AID 720634; calls by dose curve;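 also: human HepG2 liver cancer cells; nearly all actives have a fitted effect of over 20% in size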)
Procedure, shortened: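 ATP-based luminescent viability readout (CellTiter-Glo, 30 min, room temperature) in HepG2 cells multiplexed with the m-MPI membrane potential dye; compound exposure lasted 1 hr at 37 C.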

[4] = qHTS assay for small molecule disruptors of the mitochondrial membrane potential (AID 720635); also: potency is read from the fitted curve at half-maximal effect
Procedure, shortened: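 HepG2 cells (2,000/well) attached overnight at 37C, then took compound for 1 hr at 37C, 5% CO2. Mito-MPS dye was added for 30 min; fluorescence was read at 490/535 nm (monomers) and 540/590 nm (aggregates).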

[5] = qHTS assay to test for compound auto fluorescence at 590 nm (red) in HepG2 cells (AID 720674)
Procedure, shortened: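 Rose Bengal sodium served as the red fluorophore standard. HepG2 monolayers (overnight attachment, MEM with 10% FBS) were exposed to test compounds for 1 hr at 37 C and read at Ex 540/Em 590 nm.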

[6] = qHTS assay to test for compound auto fluorescence at 535 nm (green) in HepG2 cells (AID 720675)
[7] = qHTS assay to test for compound auto fluorescence at 460 nm (blue) in HEK293 cells (AID 720678)
Procedure, shortened: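 Intrinsic compound fluorescence is recorded in live HEK293 cultures after overnight incubation at 37C, 5% CO2, using excitation 405 nm and emission 460 nm. Values are referenced to triamterene.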

[8] = qHTS assay to test for compound auto fluorescence at 590 nm (red) in HEK293 cells (AID 720679)
Procedure, shortened: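 Red autofluorescence, HEK293 cells: 2,000 cells/well; attach 4-5 hr 37C; add 23 nL cpd or DMSO; incubate o/n 37C 5% CO2; read Ex540/Em590; Rose Bengal sodium reference.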

[9] = qHTS assay to test for compound auto fluorescence at 535 nm (green) in HEK293 cells (AID 720680)
[10] = qHTS assay to test for compound auto fluorescence at 460 nm (blue) in HEK293 cell free culture (AID 720681)
Procedure, shortened: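 Test compounds were pinned into cell-free culture medium (DMEM with 10% FBS) and fluorescence was read directly at Ex/Em 405/460 nm. Signals were expressed as fluorescence equivalents of triamterene, with DMSO vehicle as control.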

[11] = qHTS assay to test for compound auto fluorescence at 535 nm (green) in HEK293 cell free culture (AID 720682)
Procedure, shortened: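 Green-channel intensity (Ex/Em 485/535 nm) was recorded from compound-treated wells containing only DMEM with 10% FBS. Fluorescein provided the equivalency standard.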

[12] = qHTS assay to test for compound auto fluorescence at 590 nm (red) in HEK293 cell free culture (AID 720683)
Procedure, shortened: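 Tox21 10K library compounds were pinned into cell-free DMEM with 10% FBS and fluorescence was read at excitation 540 nm. Activity is expressed as Rose Bengal sodium equivalency.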

[13] = qHTS assay to test for compound auto fluorescence at 590 nm (red) in HepG2 cell free culture (AID 720684)
Procedure, shortened: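 Readout: intrinsic compound fluorescence at 590 nm emission after 540 nm excitation, scaled to Rose Bengal sodium. Matrix was cell-free MEM with 10% FBS; DMSO vehicle wells served as control.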

[14] = qHTS assay to test for compound auto fluorescence at 460 nm (blue) in HepG2 cell free culture (AID 720685)
Procedure, shortened: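 Cell-free plates of MEM plus 10% FBS received 23 nL compound or DMSO vehicle; blue-channel (405/460 nm) intensity scored against triamterene as reference fluorophore.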

[15] = qHTS assay to test for compound auto fluorescence at 535 nm (green) in HepG2 cell free culture (AID 720686)
[16] = biological target: Glucocorticoid receptor (Homo sapiens) (UniProt P04150); test: qHTS assay to identify small molecule agonists of the glucocorticoid receptor (GR) signaling pathway (AID 720691; active = well fitted activation curve with a large enough effect in the signal ratio in the repeat runs, not every such curve was filed as active; the % refers to the signal ratio); conditions: GR-bla HeLa, beta-lactamase reporter ratio, 18 h; activation: at 62.4 µM (top of the series) unless noted
Procedure, shortened: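 Cells: GR-bla HeLa, endogenous GR with stably integrated GRE-beta-lactamase reporter. Treatment 18 h, 37 C, compounds delivered in DMSO. Detection via LiveBLAzer B/G FRET substrate, 2 h RT, fluorescence intensity.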

[17] = biological target: Glucocorticoid receptor (Homo sapiens) (UniProt P04150); test: qHTS assay to identify small molecule antagonists of the glucocorticoid receptor (GR) signaling pathway (AID 720692; active = well fitted inhibition curve with a large enough effect in the signal ratio in the repeat runs, not every such curve was filed as active; the % refers to the signal ratio; also: potency is read from the fitted curve at half-maximal effect)
Procedure, shortened: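 Quantitative HTS in antagonist format: HeLa cells expressing endogenous GR and a stably integrated GRE-bla reporter, stimulated with 5 nM dexamethasone (final) alongside test compounds for 18 h.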

[18] = qHTS assay for small molecules that induce genotoxicity in human embryonic kidney cells expressing luciferase-tagged ATAD5 (AID 651632); also: nearly all actives have a fitted effect of over 15% in size
Procedure, shortened: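 Quantitative HTS in HEK293T expressing luciferase-tagged ATAD5, whose levels rise upon DNA damage. Exposure ran 16 hr at 37C and 5% CO2, with luminescence read 30 min after Amplite addition at room temperature.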

[19] = qHTS assay for small molecule agonists of the p53 signaling pathway (AID 651631; calls by dose curve; also: nearly all actives have a fitted effect of over 15% in size)
Procedure, shortened: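 We treat p53RE-bla HCT-116 cells with compounds for 16 h at 37 °C, add LiveBLAzer B/G FRET substrate for 2 h at room temperature, and measure fluorescence intensity.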

[20] = qHTS assay to test for compound auto fluorescence at 460 nm (blue) in HepG2 cells (AID 720687)
Procedure, shortened: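 Cells (2,000/well in MEM with 10% FBS) attached overnight at 37 C, then were exposed to compound or DMSO for 1 hr at 37 C, 5% CO2. Fluorescence read at Ex/Em 405/460 nm, expressed as triamterene-equivalent signal.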

Measured: Potency

Chain of Glucocorticoid receptor (Homo sapiens) (P04150 whole entry, looked up): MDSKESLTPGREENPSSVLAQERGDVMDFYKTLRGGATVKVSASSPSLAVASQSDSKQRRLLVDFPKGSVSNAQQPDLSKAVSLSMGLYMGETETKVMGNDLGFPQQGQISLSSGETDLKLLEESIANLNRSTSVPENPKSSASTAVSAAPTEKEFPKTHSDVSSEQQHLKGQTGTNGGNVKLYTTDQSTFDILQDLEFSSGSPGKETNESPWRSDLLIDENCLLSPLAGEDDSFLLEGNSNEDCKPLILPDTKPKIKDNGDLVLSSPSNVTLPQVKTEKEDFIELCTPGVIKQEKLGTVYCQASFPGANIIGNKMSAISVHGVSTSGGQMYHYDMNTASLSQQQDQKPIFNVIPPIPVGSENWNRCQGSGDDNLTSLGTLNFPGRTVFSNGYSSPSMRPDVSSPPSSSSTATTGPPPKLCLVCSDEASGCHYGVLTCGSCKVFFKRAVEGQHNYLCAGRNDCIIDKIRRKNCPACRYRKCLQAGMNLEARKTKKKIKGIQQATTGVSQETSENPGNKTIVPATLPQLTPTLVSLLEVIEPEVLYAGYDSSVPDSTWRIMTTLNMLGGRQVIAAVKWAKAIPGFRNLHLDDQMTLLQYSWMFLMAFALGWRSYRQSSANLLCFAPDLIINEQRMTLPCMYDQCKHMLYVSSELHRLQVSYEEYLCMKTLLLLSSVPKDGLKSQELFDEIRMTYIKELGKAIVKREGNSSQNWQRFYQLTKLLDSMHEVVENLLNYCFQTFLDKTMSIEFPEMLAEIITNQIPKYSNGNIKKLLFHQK

CCCCCCCCCCC=CC1CC(=O)OC1=O (centres undefined)
61.4 µM (active) and inactive: [1]
active: [4] 68.9 µM | [17] 15.6 µM and 49 µM
not listed: [18] | [19] | [20]
inactive: all other assays above

CN(CCOc1ccc(CC2SC(=O)NC2=O)cc1)c1ccccn1 (centres undefined)
not listed: [4] | [16] | [17] | [19] | [20]
inactive: all other assays above

O=C(O)c1cc(-c2ccccc2)nc2ccccc12
not listed: [1] | [4] | [5] | [18] | [20]
inactive: all other assays above

CC(=O)[C@@]1(O)CC[C@H]2[C@@H]3CCC4=CC(=O)CC[C@]4(C)[C@H]3CC[C@@]21C
active: [17] 1.07 µM and 275 nM
not listed: [1] | [5] | [19] | [20]
inactive: all other assays above

NCCNCCNCCNCCN
not listed: [1] | [4] | [5] | [19]
inactive: all other assays above

O=C1CCCCC1
not listed: [4] | [19] | [20]
inactive: all other assays above

OC1CCCC1
not listed: [5] | [8] | [19]
inactive: all other assays above

CC(C)n1c(/C=C/[C@@H](O)C[C@@H](O)CC(=O)O)c(-c2ccc(F)cc2)c2ccccc21
not listed: [1] | [2] | [4] | [5] | [16] | [17] | [18] | [19]
inactive: all other assays above

COC(=O)c1ccc(C(=O)OC)cc1
not listed: [1] | [4] | [5] | [16] | [17] | [18]
inactive: all other assays above

CC(C)(C)C(=O)C1C(=O)c2ccccc2C1=O
active: [2] 17.1 µM and 7.7 µM | [4] 10.8 µM and 6.11 µM
not listed: [8] | [17] | [19] | [20]
inactive: all other assays above

CCC(=O)O
not listed: [1] | [3] | [4] | [8] | [18] | [20]
inactive: all other assays above
